Values joined by “and” are separate entries in the source; they are usually repeats but may differ in a detail not shown here. Identical values can stand only once. Records with an inconclusive call do not appear. The source holds several records for some structures; these can differ, active in one and inactive in another. Active and inactive are the calls of the source.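 The calls were made as follows, unless noted: active = normalized viability below 100% at a tested concentration; inactive = the rest.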
Key:
[1] = growth inhibition of DIPG glioma cells, dose response, cell-based, SU-DIPG-XIII, MIPE4.0, CellTiter-Glo, qHTS (AID 1347061; cut-off not given, nearly all actives have AC50 up to about 37 µM;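 also: cells exposed to compound for 48 hours before readout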); conditions: SU-DIPG-XIII viability, CellTiter-Glo ATP luminescence
[2] = growth inhibition of DIPG glioma cells, dose response, cell-based, JHH-DIPG-1, MIPE4.0, CellTiter-Glo, qHTS (AID 1347062; cut-off not given, nearly all actives have AC50 up to about 27 µM); conditions: JHH-DIPG-1 viability, CellTiter-Glo ATP luminescence
[3] = growth inhibition of DIPG glioma cells, dose response, cell-based, SU-DIPG-IV, MIPE4.0, CellTiter-Glo, qHTS (AID 1347063; cut-off not given, nearly all actives have AC50 up to about 30 µM;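 also: compound exposure lasted 48 hours before the viability readout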); conditions: SU-DIPG-IV viability, CellTiter-Glo ATP luminescence
[4] = viability loss in pontine glioma line – cell-based, SU-DIPG-XXV, MIPE5.0, CellTiter-Glo, qHTS, dose response (AID 1347065; cut-off not given, nearly all actives have AC50 up to about 26 µM;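 also: cells exposed to compound for 48 hours before ATP readout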); conditions: CellTiter-Glo ATP luminescence
[5] = SU-DIPG-VI glioma cell viability, MIPE4.0 library, CellTiter-Glo luminescence, qHTS (AID 1347066; cut-off not given, nearly all actives have AC50 up to about 30 µM;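 also: cells exposed to compound for 48 hours before readout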); conditions: CellTiter-Glo ATP luminescence
[6] = modifiers of HSF1 nuclear foci, imaging, Selleck Cancer Library (AID 1347162; in the data active = plate-normalised HSF1 focus index below about 0.46); conditions: human cells, at 10 µM; SSMD: measured here: HSF1 foci SSMD mean; cell count: measured here: cell number; plate-normalised HSF1 focus index: stronger effect = lower value
[7] = ovarian cancer cell viability with rucaparib, profiling panel, oncology-focused library, rucaparib conditional (AID 1508598); conditions: patient-derived ovarian cancer cells, CellTiter-Glo viability, 144 h, stronger effect = lower value
[8] = LFS_MB_P medulloblastoma growth inhibition, cell-based, chromothripsis tumors, cisplatin or BGB combos (AID 1671449; in the data active = inhibition above about 80%;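 also: cells exposed for 96 hours; 0% = vehicle DMSO and 100% = killing by high DMSO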); conditions: LFS_MB_P medulloblastoma cells
[9] = HDN33 neuroblastoma growth inhibition, cell-based, chromothripsis tumors, cisplatin or BGB combos (AID 1671450; in the data active = inhibition above about 80%;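 also: cells exposed to compound for four days; 0% = vehicle DMSO and 100% = cell killing by high DMSO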); conditions: HDN33 neuroblastoma cells, stronger effect = higher value
[10] = ICB984 medulloblastoma cell growth inhibition, synergistic combos for chromothripsis tumors, cisplatin or BGB combos (AID 1671451); conditions: ICB984 medulloblastoma cells, drug combinations, at 0.005 µM, stronger effect = higher value;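 also: cells exposed for 96 hours before readout; 0% = vehicle DMSO and 100% = killing by high DMSO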

C/C(=C\C(=O)Nc1ccccc1C(=O)O)c1ccc2ccccc2c1
5.4% and -31%: inhibition ([10]; BGB IC40 combo)
2.21 and 1.02: SSMD [6]
7410 and 6940: cell count [6]
-18.4% and -24.9%: inhibition ([8]; measured here: combination with BGB IC40, at 0.005 µM)
-7.72% and -22.6%: inhibition ([9]; cisplatin combo, at 5 µM)
113% and 3.01%: inhibition ([8]; measured here: combination with cisplatin, at 0.5 µM, stronger effect = higher value)
-23.7% and -49.5%: inhibition ([9]; BGB combo, at 5 µM)
-36.5% and -10.3%: inhibition ([10]; BGB IC20 combo)
active: viability ([7]; at 0.000305 µM, OCI-C5x cells, with rucaparib 10 µM, 100% = cells with rucaparib alone) 89.1% | viability ([7]; at 0.00122 µM, OCI-P5x cells, with rucaparib 20 µM, 100% = cells with rucaparib alone) 96.8% | viability ([7]; at 0.00488 µM, OCI-C5x cells, with rucaparib 10 µM, 100% = cells with rucaparib alone) 92.9% | viability ([7]; at 0.0781 µM, OCI-C5x cells, with rucaparib 10 µM, 100% = cells with rucaparib alone) 95.3% | viability ([7]; at 0.313 µM, OCI-C5x cells, with rucaparib 10 µM, 100% = cells with rucaparib alone) 94.4% | viability ([7]; at 1.25 µM, OCI-C5x cells, with rucaparib 10 µM, 100% = cells with rucaparib alone) 95.9% | viability ([7]; at 5 µM, OCI-C5x cells, with rucaparib 10 µM, 100% = cells with rucaparib alone) 89.8% | viability ([7]; at 5 µM, OCI-C5x cells, without rucaparib) 98.2%
9.03% and -7.31%: inhibition ([8]; measured here: combination with BGB IC20, at 0.005 µM)
inactive: outcome [1] | outcome [2] | outcome [3] | outcome [4] | outcome [5] | plate-normalised HSF1 focus index [6] 1.08 and 1.06 | viability ([7]; at 0.000305 µM, OCI-C5x cells, without rucaparib) 109% | viability ([7]; at 0.000305 µM, OCI-P5x cells, with rucaparib 20 µM, 100% = cells with rucaparib alone) 107% | viability ([7]; at 0.000305 µM, OCI-P5x cells, without rucaparib) 103% | viability ([7]; at 0.00122 µM, OCI-C5x cells, with rucaparib 10 µM, 100% = cells with rucaparib alone) 102% | viability ([7]; at 0.00122 µM, OCI-C5x cells, without rucaparib) 107% | viability ([7]; at 0.00122 µM, OCI-P5x cells, without rucaparib) 101% | viability ([7]; at 0.00488 µM, OCI-C5x cells, without rucaparib) 110% | viability ([7]; at 0.00488 µM, OCI-P5x cells, with rucaparib 20 µM, 100% = cells with rucaparib alone) 112% | viability ([7]; at 0.00488 µM, OCI-P5x cells, without rucaparib) 103% | viability ([7]; at 0.0195 µM, OCI-C5x cells, with rucaparib 10 µM, 100% = cells with rucaparib alone) 111% | viability ([7]; at 0.0195 µM, OCI-C5x cells, without rucaparib) 111% | viability ([7]; at 0.0195 µM, OCI-P5x cells, with rucaparib 20 µM, 100% = cells with rucaparib alone) 106% | viability ([7]; at 0.0195 µM, OCI-P5x cells, without rucaparib) 112% | viability ([7]; at 0.0781 µM, OCI-C5x cells, without rucaparib) 104% | viability ([7]; at 0.0781 µM, OCI-P5x cells, with rucaparib 20 µM, 100% = cells with rucaparib alone) 109% | viability ([7]; at 0.0781 µM, OCI-P5x cells, without rucaparib) 113% | viability ([7]; at 0.313 µM, OCI-C5x cells, without rucaparib) 111% | viability ([7]; at 0.313 µM, OCI-P5x cells, with rucaparib 20 µM, 100% = cells with rucaparib alone) 109% | viability ([7]; at 0.313 µM, OCI-P5x cells, without rucaparib) 110% | viability ([7]; at 1.25 µM, OCI-C5x cells, without rucaparib) 108% | viability ([7]; at 1.25 µM, OCI-P5x cells, with rucaparib 20 µM, 100% = cells with rucaparib alone) 116% | viability ([7]; at 1.25 µM, OCI-P5x cells, without rucaparib) 118% | viability ([7]; at 5 µM, OCI-P5x cells, with rucaparib 20 µM, 100% = cells with rucaparib alone) 119% | viability ([7]; at 5 µM, OCI-P5x cells, without rucaparib) 117% | inhibition ([9]; at 0.5 µM) -19.3% and -46.7%
-14.6% and -44.4%: inhibition ([9]; measured here: with BGB IC20 combination, at 0.5 µM)
-14% and -26%: inhibition ([9]; single agent, at 5 µM)
-15.2% and -49.7%: inhibition ([9]; measured here: with cisplatin IC20 combination, at 0.5 µM)
102% (active) and -1.28% (inactive): inhibition ([8]; at 0.5 µM, stronger effect = higher value)
19.3% and -24.1%: inhibition ([8]; measured here: combination with BGB IC40, at 0.05 µM)
13.4% and -26.4%: inhibition ([8]; measured here: combination with cisplatin, at 5 µM, stronger effect = higher value)
